Results taken from PubChem BioAssay (EPA / NIEHS).
Records with an inconclusive call do not appear. The source holds several records for some structures; these can differ, active in one and inactive in another. Activity calls are given as the source filed them. How the source made its calls, unless noted: active means hit-call score of the fitted dose curve at least 0.9, where 1 is the maximum; inconclusive means response in the unintended direction; inactive means score below 0.9.

Tests used:
[1] = ATG_TCF_b_cat_CIS: Attagene CIS-FACTORIAL HepG2 Assay for human T-Cell-Factor with beta-catenin (TCF/b-cat) (AID 2282965; active means hit-call score of the fitted dose curve at least 0.9, where 1 is the maximum; inactive means score below 0.9); details: HepG2 TCF/beta-catenin cis-reporter transcription, actives raise or lower the signal
Summary of the method: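 HepG2, transient MRTU transfection, cis-element-driven reporters (endogenous TFs). 24 h compound exposure. Readout: reporter mRNA by RT-PCR + 6-FAM primer extension, HpaI digest, capillary electrophoresis. Gain/loss fit vs DMSO baseline.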

[2] = ATG_TAL_CIS: Attagene CIS-FACTORIAL HepG2 Assay for human TAL Basal Promoter (AID 2282966; active means hit-call score of the fitted dose curve at least 0.9, where 1 is the maximum; inactive means score below 0.9;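 further: background control endpoint measuring basal TAL promoter reporter mRNA not a specific factor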); details: HepG2 Attagene cis-factorial TAL promoter reporter; actives raise or lower the signal
Summary of the method: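 RT-PCR plus capillary electrophoresis quantifies reporter mRNA induction in transiently transfected HepG2 cells after 24 h chemical treatment. DMSO serves as negative control and baseline for bidirectional fitting.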

[3] = ATG_TGFb_CIS: Attagene CIS-FACTORIAL HepG2 Assay for human Transforming Growth Factor (TGF) (AID 2282967; active means hit-call score of the fitted dose curve at least 0.9, where 1 is the maximum; inactive means score below 0.9); details: HepG2 Attagene CIS TGFb reporter, mRNA transcription; actives raise or lower the signal
Summary of the method: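 HepG2 cells transiently transfected with cis-promoter-driven multiplexed reporter units; 24 h compound exposure. Reporter mRNA measured by RT-PCR, 6-FAM labeling, HpaI digestion and capillary electrophoresis; bidirectional fit versus DMSO baseline.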

[4] = ATG_VDRE_CIS: Attagene CIS-FACTORIAL HepG2 Assay for human Vitamin D Receptor Element (VDRE) (AID 2282968; active means hit-call score of the fitted dose curve at least 0.9, where 1 is the maximum; inactive means score below 0.9); details: HepG2 VDRE cis-reporter transcription, actives raise or lower the signal
Summary of the method: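 Cell-based multiplexed reporter format in human liver HepG2 cells, 24 h post-dose. Fluorescence from capillary electrophoresis of reporter cDNA gives the signal, with DMSO as negative control and baseline.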

[5] = biological target: Nuclear receptor subfamily 1 group I member 3 (Homo sapiens) (UniProt Q14994); test: ATG_CAR_TRANS: Attagene TRANS-FACTORIAL HepG2 Assay for human Constitutive Androstane Receptor (CAR) (AID 2282969); details: HepG2 Attagene TRANS-FACTORIAL CAR reporter;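 further: activators raise reporter mRNA above DMSO so AC50 marks induction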
Chain of Nuclear receptor subfamily 1 group I member 3 (Homo sapiens) (Q14994 whole entry, looked up, the tested form may be a part): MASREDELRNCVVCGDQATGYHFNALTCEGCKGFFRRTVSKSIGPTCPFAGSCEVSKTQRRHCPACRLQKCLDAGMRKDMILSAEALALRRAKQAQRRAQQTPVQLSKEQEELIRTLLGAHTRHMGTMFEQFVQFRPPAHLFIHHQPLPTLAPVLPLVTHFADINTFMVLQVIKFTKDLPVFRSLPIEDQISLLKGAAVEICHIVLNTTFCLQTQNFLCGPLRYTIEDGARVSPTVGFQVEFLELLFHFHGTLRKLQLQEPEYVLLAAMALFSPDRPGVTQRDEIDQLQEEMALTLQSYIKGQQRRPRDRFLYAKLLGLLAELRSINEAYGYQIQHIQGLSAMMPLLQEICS
Summary of the method: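 HepG2 cells transiently transfected with GAL4-UAS reporter units; TRANS format reads activity of exogenous chimeric NR-Gal4 protein. After 24 h dosing, reporter mRNA quantified by RT-PCR, 6-FAM labelling and capillary electrophoresis; gain of signal fitted against DMSO.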

[6] = biological target: Estrogen receptor (Homo sapiens) (UniProt P03372); test: ATG_ERa_TRANS: Attagene TRANS-FACTORIAL HepG2 Assay for human Estrogen Receptor alpha (ERa) (AID 2282970); details: HepG2 Attagene TRANS ERa GAL4 reporter, mRNA
Chain of Estrogen receptor (Homo sapiens) (P03372 whole entry, looked up, the tested form may be a part): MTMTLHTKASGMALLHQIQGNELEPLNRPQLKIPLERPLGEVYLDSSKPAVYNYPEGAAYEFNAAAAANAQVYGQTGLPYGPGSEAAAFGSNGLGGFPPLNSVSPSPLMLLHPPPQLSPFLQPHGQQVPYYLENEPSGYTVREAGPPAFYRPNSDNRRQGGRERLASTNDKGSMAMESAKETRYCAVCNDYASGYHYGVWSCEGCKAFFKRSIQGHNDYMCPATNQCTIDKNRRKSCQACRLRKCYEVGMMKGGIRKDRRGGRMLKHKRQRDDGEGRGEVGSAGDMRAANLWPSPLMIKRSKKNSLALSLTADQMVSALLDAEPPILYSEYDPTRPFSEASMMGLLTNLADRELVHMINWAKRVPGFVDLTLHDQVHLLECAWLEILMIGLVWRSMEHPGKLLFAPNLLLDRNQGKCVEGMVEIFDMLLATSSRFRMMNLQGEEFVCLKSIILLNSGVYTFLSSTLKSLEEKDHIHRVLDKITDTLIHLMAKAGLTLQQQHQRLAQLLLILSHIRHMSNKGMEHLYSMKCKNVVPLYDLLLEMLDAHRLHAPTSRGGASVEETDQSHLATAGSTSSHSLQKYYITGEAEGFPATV
Summary of the method: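 Cells: HepG2, transiently transfected. Construct: GAL4-UAS reporter units regulated by exogenous NR-Gal4 chimeras. Time: 24 h. Detection: reporter mRNA by RT-PCR, capillary electrophoresis, fluorescence. Baseline: DMSO, upward fitting.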

[7] = biological target: Steroid hormone receptor ERR1 (Homo sapiens) (UniProt P11474); test: ATG_ERRa_TRANS: Attagene TRANS-FACTORIAL HepG2 Assay for human Estrogen-Related Receptor alpha (ERRa) (AID 2282971); details: HepG2 Attagene TRANS reporter, ERRa transactivation
Summary of the method: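 Reporter transcripts from ERRa-Gal4 chimera activity measured in transiently transfected human HepG2 cells 24 hours after dosing, using RT-PCR with 6-FAM primer extension, HpaI digestion and capillary electrophoresis; DMSO is baseline.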

[8] = biological target: X-box-binding protein 1 (Homo sapiens) (UniProt P17861); test: ATG_Xbp1_CIS: Attagene CIS-FACTORIAL HepG2 Assay for human X-box Binding Protein 1 (XBP1) (AID 2282972; active means hit-call score of the fitted dose curve at least 0.9, where 1 is the maximum; inactive means score below 0.9); details: HepG2 XBP1 cis-element reporter, Attagene multiplex; actives raise or lower the signal
Chain of X-box-binding protein 1 (Homo sapiens) (P17861 whole entry, looked up, the tested form may be a part): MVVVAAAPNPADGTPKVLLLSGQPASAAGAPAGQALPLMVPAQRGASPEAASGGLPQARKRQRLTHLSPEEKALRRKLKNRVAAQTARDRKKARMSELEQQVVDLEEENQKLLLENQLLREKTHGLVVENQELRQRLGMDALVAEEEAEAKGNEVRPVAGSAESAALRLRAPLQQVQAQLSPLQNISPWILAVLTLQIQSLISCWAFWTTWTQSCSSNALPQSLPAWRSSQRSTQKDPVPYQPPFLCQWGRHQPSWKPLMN
Summary of the method: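 Fluorescence-labelled cDNA fragments from reporter transcripts, separated by capillary electrophoresis, give the signal. Source: HepG2 cells transfected with promoter-driven reporter units, harvested 24 h post-dose. DMSO served as reference for bidirectional curve fitting.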

[9] = ATG_M_19_TRANS: Attagene TRANS-FACTORIAL HepG2 Assay for M19 Transcription Factor (Internal Marker) (AID 2282974); details: HepG2 Attagene TRANS-FACTORIAL M19 internal marker reporter
Summary of the method: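 After transfection of HepG2 with GAL4-UAS-driven reporter constructs, cells are dosed for 24 h. Total RNA is reverse-transcribed, reporter sequences PCR-amplified and labelled, then HpaI-digested and sized by capillary electrophoresis.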

[10] = biological target: Estrogen-related receptor gamma (Homo sapiens) (UniProt P62508); test: ATG_ERRg_TRANS: Attagene TRANS-FACTORIAL HepG2 Assay for human Estrogen-Related Receptor gamma (ERRg) (AID 2282977); details: HepG2 Attagene TRANS reporter, ERRg transactivation;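 further: hits increase reporter signal over DMSO so potencies reflect activators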
Summary of the method: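 HepG2 cells transiently transfected with multiplexed GAL4-UAS reporter units and chimeric NR-Gal4 constructs were exposed to test chemicals for 24 h. Reporter mRNA was measured by RT-PCR, 6-FAM primer extension, HpaI digestion and capillary electrophoresis; gain-of-signal versus DMSO.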

[11] = biological target: Bile acid receptor (Homo sapiens) (UniProt Q96RI1); test: ATG_FXR_TRANS: Attagene TRANS-FACTORIAL HepG2 Assay for Farnesoid X Receptor (FXR) (AID 2282979); details: HepG2 Attagene TRANS FXR-GAL4 reporter transcription;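 further: hits raise reporter mRNA above DMSO so AC50 marks FXR activation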
Summary of the method: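 Reporter transcripts from transfected HepG2 cells were measured 24 h after dosing, using RT-PCR with capillary electrophoresis of 6-FAM-labelled fragments. The read-out reflects activity of exogenous FXR-Gal4 chimera on GAL4-UAS units, with induction relative to DMSO.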

[12] = biological target: Oxysterols receptor LXR-alpha (Homo sapiens) (UniProt Q13133); test: ATG_LXRa_TRANS: Attagene TRANS-FACTORIAL HepG2 Assay for human Liver X Receptor alpha (LXRa) (AID 2282980); details: HepG2 Attagene TRANS reporter, LXRa transactivation
Chain of Oxysterols receptor LXR-alpha (Homo sapiens) (Q13133 whole entry, looked up, the tested form may be a part): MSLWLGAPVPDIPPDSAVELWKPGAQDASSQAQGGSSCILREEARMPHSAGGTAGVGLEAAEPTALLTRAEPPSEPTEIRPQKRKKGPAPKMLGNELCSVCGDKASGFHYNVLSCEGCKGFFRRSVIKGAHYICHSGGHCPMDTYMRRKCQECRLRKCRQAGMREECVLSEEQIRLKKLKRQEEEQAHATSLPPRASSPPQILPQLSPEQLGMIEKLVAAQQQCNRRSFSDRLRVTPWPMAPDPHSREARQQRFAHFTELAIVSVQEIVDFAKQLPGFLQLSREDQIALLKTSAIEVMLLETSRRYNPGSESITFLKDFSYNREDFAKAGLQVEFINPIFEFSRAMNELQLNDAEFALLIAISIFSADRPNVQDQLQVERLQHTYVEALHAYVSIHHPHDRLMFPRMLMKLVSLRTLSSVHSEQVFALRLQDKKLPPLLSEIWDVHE
Summary of the method: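 Chemical-induced reporter mRNA measured by RT-PCR with fluorescent labelling and capillary electrophoresis after 24 h dosing of transiently transfected HepG2 cells expressing exogenous NR-Gal4 chimeras; increases scored against DMSO baseline.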

[13] = biological target: Oxysterols receptor LXR-beta (Homo sapiens) (UniProt P55055); test: ATG_LXRb_TRANS: Attagene TRANS-FACTORIAL HepG2 Assay for human Liver X Receptor beta (LXRb) (AID 2282981); details: HepG2 Attagene TRANS GAL4-LXRb reporter, mRNA
Chain of Oxysterols receptor LXR-beta (Homo sapiens) (P55055 whole entry, looked up, the tested form may be a part): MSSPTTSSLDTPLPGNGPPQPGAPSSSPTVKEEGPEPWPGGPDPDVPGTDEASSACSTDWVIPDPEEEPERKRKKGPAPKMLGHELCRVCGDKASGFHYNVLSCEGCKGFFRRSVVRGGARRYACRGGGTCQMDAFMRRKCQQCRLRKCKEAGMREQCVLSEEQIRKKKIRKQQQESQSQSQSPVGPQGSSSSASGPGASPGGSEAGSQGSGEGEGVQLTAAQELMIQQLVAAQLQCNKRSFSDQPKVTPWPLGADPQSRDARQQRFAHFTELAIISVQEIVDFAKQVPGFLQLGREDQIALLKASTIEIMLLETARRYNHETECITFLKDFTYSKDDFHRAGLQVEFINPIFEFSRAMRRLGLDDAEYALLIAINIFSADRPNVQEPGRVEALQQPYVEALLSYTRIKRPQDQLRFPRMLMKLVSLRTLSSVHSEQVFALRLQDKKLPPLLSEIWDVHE
Summary of the method: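 Gain-of-signal mRNA reporter endpoint, DMSO as negative control. Transiently transfected HepG2 cells carrying the NR-Gal4 chimera and GAL4-UAS reporter units were treated 24 h; transcripts quantified by RT-PCR and capillary electrophoresis fluorescence.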

[14] = biological target: Hepatocyte nuclear factor 4-alpha (Homo sapiens) (UniProt P41235); test: ATG_HNF4a_TRANS: Attagene TRANS-FACTORIAL HepG2 Assay for human Hepatocyte Nuclear Factor 4 alpha (HNF4a) (AID 2282982); details: HepG2 HNF4a transactivation reporter, mRNA readout
Chain of Hepatocyte nuclear factor 4-alpha (Homo sapiens) (P41235 whole entry, looked up, the tested form may be a part): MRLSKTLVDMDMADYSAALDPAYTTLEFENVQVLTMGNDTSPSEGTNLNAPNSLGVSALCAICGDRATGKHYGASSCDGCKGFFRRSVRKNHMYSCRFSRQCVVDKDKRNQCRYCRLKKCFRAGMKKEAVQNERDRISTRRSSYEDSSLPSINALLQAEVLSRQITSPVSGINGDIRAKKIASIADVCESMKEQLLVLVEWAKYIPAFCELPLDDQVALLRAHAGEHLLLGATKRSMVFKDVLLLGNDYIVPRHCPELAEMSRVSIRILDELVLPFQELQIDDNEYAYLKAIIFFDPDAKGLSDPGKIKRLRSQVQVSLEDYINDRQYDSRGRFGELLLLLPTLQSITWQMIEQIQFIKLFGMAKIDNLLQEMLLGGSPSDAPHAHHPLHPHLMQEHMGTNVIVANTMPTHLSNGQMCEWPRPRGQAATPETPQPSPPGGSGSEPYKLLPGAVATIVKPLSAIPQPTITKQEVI
Summary of the method: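 Gain-of-signal mRNA induction, relative to DMSO vehicle, was read after 24 h compound treatment of HepG2 cells bearing transfected GAL4-UAS reporters. Detection used RT-PCR, 6-FAM primer extension and capillary electrophoresis.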

[15] = ATG_GAL4_TRANS: Attagene TRANS-FACTORIAL HepG2 Assay for GAL4 (Internal Marker) (AID 2282976); details: HepG2 Attagene TRANS GAL4 internal marker reporter
Summary of the method: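 In transfected human HepG2 liver cells dosed 24 h, GAL4 reporter mRNA serves as a baseline marker. Detection by RT-PCR with fluorescent capillary electrophoresis, activity fitted upward relative to DMSO.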

[16] = biological target: Glucocorticoid receptor (Homo sapiens) (UniProt P04150); test: ATG_GR_TRANS: Attagene TRANS-FACTORIAL HepG2 Assay for human Glucocorticoid Receptor (GR) (AID 2282978); details: HepG2 Attagene TRANS GR reporter, mRNA transcription;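 further: activators score as hits since higher reporter transcript over DMSO is fitted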
Chain of Glucocorticoid receptor (Homo sapiens) (P04150 whole entry, looked up): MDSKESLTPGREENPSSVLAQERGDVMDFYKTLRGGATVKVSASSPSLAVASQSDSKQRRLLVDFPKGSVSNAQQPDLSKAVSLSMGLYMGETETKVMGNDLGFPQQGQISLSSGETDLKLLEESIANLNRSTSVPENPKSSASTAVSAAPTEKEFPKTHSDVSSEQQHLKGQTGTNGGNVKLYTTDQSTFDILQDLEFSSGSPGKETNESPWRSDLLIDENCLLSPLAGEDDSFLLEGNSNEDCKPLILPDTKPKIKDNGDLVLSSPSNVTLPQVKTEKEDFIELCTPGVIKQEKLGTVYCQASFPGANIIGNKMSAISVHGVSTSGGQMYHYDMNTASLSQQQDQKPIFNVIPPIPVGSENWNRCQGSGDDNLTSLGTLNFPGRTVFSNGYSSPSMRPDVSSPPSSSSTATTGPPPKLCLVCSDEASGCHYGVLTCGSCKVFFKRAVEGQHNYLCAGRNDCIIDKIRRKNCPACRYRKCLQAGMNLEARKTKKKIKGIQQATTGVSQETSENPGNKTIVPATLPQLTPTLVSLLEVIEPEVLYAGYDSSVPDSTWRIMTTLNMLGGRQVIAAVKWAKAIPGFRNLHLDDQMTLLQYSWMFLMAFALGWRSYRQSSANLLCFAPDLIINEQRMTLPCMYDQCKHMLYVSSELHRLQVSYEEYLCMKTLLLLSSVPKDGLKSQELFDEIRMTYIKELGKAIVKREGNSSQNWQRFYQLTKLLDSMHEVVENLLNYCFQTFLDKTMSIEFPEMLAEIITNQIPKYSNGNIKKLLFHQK
Summary of the method: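 Multiplexed TRANS reporter system, HepG2; 24 h exposure; RNA → oligo(dT) RT → reporter-specific PCR → 6-FAM primer extension → HpaI cut → CE fluorescence. Gain-of-signal vs DMSO.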

[17] = ATG_M_06_TRANS: Attagene TRANS-FACTORIAL HepG2 Assay for M06 Transcription Factor (Internal Marker) (AID 2282983); details: HepG2 Attagene TRANS M06 internal marker reporter
Summary of the method: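 Cells: HepG2, transient multi-reporter transfection. Exposure: 24 h. Detection: RT-PCR, 6-FAM labelling, HpaI digestion (2 h, 37 °C), capillary electrophoresis. Baseline: DMSO.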

[18] = ATG_M_32_TRANS: Attagene TRANS-FACTORIAL HepG2 Assay for M32 Transcription Factor (Internal Marker) (AID 2282984); details: HepG2 Attagene TRANS M32 internal marker reporter;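 further: transcript level of a background control reporter unit measured by RT-PCR and capillary electrophoresis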
Summary of the method: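 Capillary electrophoresis of 6-FAM-labelled reporter fragments gives the signal; data fitted for gain over DMSO negative control. Source: HepG2 cells bearing transient multiple reporter transcription units, 24 h exposure.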

[19] = biological target: Nuclear receptor subfamily 4 group A member 2 (Homo sapiens) (UniProt P43354); test: ATG_NURR1_TRANS: Attagene TRANS-FACTORIAL HepG2 Assay for human Nuclear Receptor Related Protein 1 (NURR1) (AID 2282985); details: HepG2 Attagene TRANS reporter, mRNA readout
Chain of Nuclear receptor subfamily 4 group A member 2 (Homo sapiens) (P43354 whole entry, looked up): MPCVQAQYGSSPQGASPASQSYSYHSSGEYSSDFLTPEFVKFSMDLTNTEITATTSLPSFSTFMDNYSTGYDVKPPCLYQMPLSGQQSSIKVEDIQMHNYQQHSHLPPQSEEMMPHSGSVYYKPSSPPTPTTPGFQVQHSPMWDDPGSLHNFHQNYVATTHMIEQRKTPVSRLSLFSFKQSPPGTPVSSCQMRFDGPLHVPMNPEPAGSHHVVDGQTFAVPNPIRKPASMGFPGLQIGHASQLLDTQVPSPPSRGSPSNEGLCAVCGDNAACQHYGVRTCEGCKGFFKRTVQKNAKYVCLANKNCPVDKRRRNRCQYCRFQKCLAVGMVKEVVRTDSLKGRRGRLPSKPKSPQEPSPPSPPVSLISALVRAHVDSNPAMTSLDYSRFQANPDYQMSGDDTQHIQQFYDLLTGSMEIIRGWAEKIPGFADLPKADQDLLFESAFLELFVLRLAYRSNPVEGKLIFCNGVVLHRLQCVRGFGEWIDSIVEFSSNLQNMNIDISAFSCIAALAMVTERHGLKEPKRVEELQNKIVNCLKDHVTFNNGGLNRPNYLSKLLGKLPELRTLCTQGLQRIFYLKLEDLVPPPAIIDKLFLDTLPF
Summary of the method: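 HepG2 / transient MRTU transfection / 24 h compound exposure / RT-PCR + CE fluorescence of reporter mRNA / gain-of-signal vs DMSO.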

[20] = biological target: Transcriptional activator Myb (Homo sapiens) (UniProt P10242); test: ATG_Myb_CIS: Attagene CIS-FACTORIAL HepG2 Assay for human Myeloblastosis (Myb) Proto-Oncogene Transcription Factor (AID 2282986; active means hit-call score of the fitted dose curve at least 0.9, where 1 is the maximum; inactive means score below 0.9); details: HepG2 Attagene CIS-FACTORIAL Myb reporter transcription; actives raise or lower the signal
Chain of Transcriptional activator Myb (Homo sapiens) (P10242 whole entry, looked up): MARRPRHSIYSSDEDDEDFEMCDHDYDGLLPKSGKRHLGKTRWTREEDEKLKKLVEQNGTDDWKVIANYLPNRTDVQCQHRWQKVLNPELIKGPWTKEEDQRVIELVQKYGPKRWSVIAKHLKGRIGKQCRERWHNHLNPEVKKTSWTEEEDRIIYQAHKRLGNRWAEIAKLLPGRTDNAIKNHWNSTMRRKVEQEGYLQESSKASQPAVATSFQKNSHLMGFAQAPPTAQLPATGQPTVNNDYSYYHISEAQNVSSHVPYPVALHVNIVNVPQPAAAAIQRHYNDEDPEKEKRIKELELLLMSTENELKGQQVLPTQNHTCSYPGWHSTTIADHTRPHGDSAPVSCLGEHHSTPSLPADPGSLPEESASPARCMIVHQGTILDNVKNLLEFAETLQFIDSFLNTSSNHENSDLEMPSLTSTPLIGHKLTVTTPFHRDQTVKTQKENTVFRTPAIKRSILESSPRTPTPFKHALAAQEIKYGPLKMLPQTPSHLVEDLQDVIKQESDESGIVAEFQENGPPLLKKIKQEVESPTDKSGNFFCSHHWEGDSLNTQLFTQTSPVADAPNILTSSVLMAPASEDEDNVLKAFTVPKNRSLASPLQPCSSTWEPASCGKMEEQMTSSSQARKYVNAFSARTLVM
Summary of the method: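 Endogenous transcription factor activity at a Myb-responsive cis element is reported in human liver HepG2 cells after 24 h chemical treatment. Reporter mRNA is detected by RT-PCR and capillary electrophoresis fluorescence, with DMSO as baseline.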

Measured: AC50

FC(F)(F)C(F)(F)C(F)(F)CI
not listed: [15] | [16] | [17] | [18] | [19] | [20]
inactive: all other assays above

FC(F)(F)C(F)(F)C(F)(F)C(F)(F)C(F)(F)C(F)(F)C(F)(F)Br
not listed: [19] | [20]
inactive: all other assays above

COC(=O)C1CCC(C(=O)OC)CC1 (stereo unspecified)
inactive: [1] | [2] | [3] | [4] | [6] | [7] | [8] | [9] | [11] | [18]
active: [1] 55.4 µM

O=S(=O)(O)c1ccc2ccccc2c1
active: [4] 29.3 µM
inactive: [1] | [2] | [3] | [4] | [6] | [8] | [9] | [15] | [12] | [17] | [18] | [19]

FC(F)(F)C(F)(F)C(F)(F)C(F)(F)C(F)(F)C(F)(F)C(F)(F)C(F)(F)CCS
not listed: [10] | [13] | [14] | [16] | [17] | [19]
inactive: all other assays above

CCCCOc1ccc(N)cc1
not listed: [14] | [16] | [17] | [19]
inactive: all other assays above

CCCCCCCCC(F)(F)C(F)(F)C(F)(F)C(F)(F)C(F)(F)C(F)(F)F
not listed: [10] | [12] | [14]
inactive: all other assays above

C=CC(F)(F)C(F)(F)C(F)(F)C(F)(F)C(F)(F)C(F)(F)C(F)(F)C(F)(F)C=C
active: [6] 2.76 µM
not listed: [10] | [14] | [15] | [17] | [19] | [20]
inactive: all other assays above

O=S(=O)(OCCOC(F)(F)F)C(F)(F)F
inactive: all assays above

CC(C)c1ccccc1N
active: [4] 35.5 µM
not listed: [11] | [12] | [13] | [16] | [17] | [19] | [20]
inactive: all other assays above

[Co]
active: [6] 32.5 µM
not listed: [14] | [16] | [17] | [19]
inactive: all other assays above

COC(OC(C)=O)c1ccccc1 (stereo unspecified)
inactive: [1] | [2] | [3] | [4] | [5] | [6] | [7] | [8] | [9] | [16] | [14]

O=C(O)C(F)(F)C(F)(F)C(F)(F)F
active: [6] 108 µM
not listed: [19]
inactive: all other assays above

CC(C)(C)C(=O)CC(=O)C(F)(F)C(F)(F)C(F)(F)F
not listed: [12] | [14] | [15] | [19]
inactive: all other assays above

FC(F)(F)C(F)(F)C(F)(F)N(C(F)(F)C(F)(F)C(F)(F)F)C(F)(F)C(F)(F)C(F)(F)F
not listed: [13] | [16] | [19] | [20]
inactive: all other assays above
